The text below walks through data of PubChem BioAssay AID463173 (ICCB-Longwood Screening Facility, Harvard Medical School, 2010).

Among all 52,000 compounds or so, about 4,300 (8.3%) were called active. The sample holds actives, similar compounds and a random draw of the others, so the mix is not that of the screen. Values without a mark were called inactive. Rule as the data show it: active = survival mostly below about 52% (no sharp cut-off); inactive = mostly above about 56%.

The subject of this experiment is DeltatarO mutant. Description: growth inhibition of S. aureus wild type versus tarO mutant, primary screen, teichoic acid synthesis inhibitors, RN4220, OD600 (AID 463173). The settings on record: OD600, 18 h, active compounds read low, screened at 18.75 µg/mL (by protocol).
Turning to `Cc1cc2c(cc1S(=O)(=O)CCC(=O)N1CCC(C)CC1)OCC(=O)N2`, the survival is 102%. `N#CC(C#N)=Cc1cn(CCCOc2ccccc2Cl)c2ccccc12`: the survival is 76%.

On to `CCN1CCN(Cc2c(O)ccc3oc(C)c(C(=O)Nc4ccc(C)cc4C)c23)CC1`, for which the survival was 92%.

`COc1cc(-c2cc3n(C)c(C)c(CCC(=O)O)c(=O)n3n2)cc(OC)c1OC`: the survival was 94%. With `CN(CC(=O)Nc1cccc(C(F)(F)F)c1)S(=O)(=O)c1ccc2[nH]c3c(c2c1)CCCC3` the figure was 94%; with `O=C(NCc1ccccc1)C1CCN(c2ncnc3c2nc2n3CCCCC2)CC1`, 84%. With `COc1ccccc1N1CCN(c2nc(-c3ccc(C)cc3)nc3ccccc23)CC1` the figure was 83%.

As to `Cc1ccc(Cn2c(C(=O)O)c(CNCc3ccccc3Cl)c3ccc(C)cc32)cc1`, the survival was 58%. As to `CC(=O)NC(C)c1nc2ccccc2n1Cc1ccccc1Cl` (configuration not stated), the survival is 83%. `COc1ccccc1CNC(=O)C1CCN(S(=O)(=O)c2ccc3c(c2)CCCN3C(C)=O)CC1`: the survival is 83%. As for `Cc1cccc(OC(C)C(=O)Nc2nonc2-c2ccc(Br)cc2)c1C` (configuration not stated), the survival was 70%. For the compound `CC(=O)Nc1nonc1-c1nnc(SCc2ccccc2Cl)n1C`, the survival was 42% (active). `Cc1ccc(CNC(=O)CSCc2nc(-c3cccc(C)c3)oc2C)cc1`: the survival is -5% (active). In the case of `CCOC(=O)c1sc(NC(=O)c2cc(CC)on2)c(C(=O)OCC)c1C`, the survival was 54%. Take `COc1ccc(Nc2ncc(C(=O)Nc3ccc(F)cc3F)c3ccccc23)cc1`: the survival is 35% (active).

Take `O=c1[nH]c(SCc2ccc(F)cc2)nc2c1CCCC2`: the survival was 63% (active). As to `Cc1cc(C)n(-c2nc(C)c(C)c(=O)n2CC(=O)Nc2ccc(OC(F)(F)F)cc2)n1`, the survival was 90%. As to `COc1cccc(-c2cc(C(F)(F)F)nc(NCc3ccc(F)cc3)n2)c1`, the survival was 4% (active). On to `CNCC(O)COc1ccccc1` (configuration not stated), for which the survival was 94%. Regarding `CCC(C)c1ccc(OCC(=O)Nc2cccc(-c3nc4ncccc4o3)c2)cc1` (configuration not stated), the survival was 19% (active). Turning to `COc1cccc(NC(=O)CSc2c3c(nc4ccccc24)CCCC3)c1`, the survival is 43% (active). As for `CCN1CCN(C(=O)Cn2ncc3c4ccccc4n(Cc4c(C)cc(C)cc4C)c3c2=O)CC1`, the figure is 124%. Take `CCOC(=O)Cn1c(=O)oc2cc(S(=O)(=O)NCc3ccc(F)cc3)ccc21`: the survival is 72%.

Consider `CC(C)c1ccc(NC(=O)CCn2c(=O)c3cccn3c3ccccc32)cc1`, for which the survival is 57%. Turning to `O=C(NC1CC(=O)N(c2ccc(F)cc2)C1)c1ccc2c(c1)OCO2` (configuration not stated), the survival was 75%. As to `O=C(c1ccccc1)n1nc(-c2ccco2)nc1NCc1cccs1`, the survival is 81%. Turning to `COc1cccc(N2CC(NC(=O)c3ccc(S(=O)(=O)N4CCOCC4)cc3)CC2=O)c1` (configuration not stated), the survival was 117%. With `Cc1ccc(C)c(N2CCN(C(=O)c3cc(C)nc4c3c(C)nn4-c3cccc(F)c3)CC2)c1`, the survival was 8% (active). As to `CCc1ccc(OCC(=O)NC(Cc2c[nH]c3ccccc23)C(=O)O)cc1` (configuration not stated), the survival was 40% (active). Consider `CCCN(C(=O)c1cc2c(=O)oc3ccc(C)cc3c2s1)c1ccc(OCC)cc1`, for which the survival is 48%.

For the compound `Clc1ccc(-c2noc3ncnc(NCCc4ccccc4)c23)cc1`, the survival is 78%. In the case of `CCCCN1C(=O)C(O)(c2c(C)[nH]c3ccccc23)c2ccccc21` (configuration not stated), the survival was 51%.

As to `Cc1ccccc1-c1nnc(C2CCN(S(=O)(=O)c3ccc(Cl)cc3)CC2)o1`, the survival was 89%. For `OC1(c2ccccc2)CCN(Cc2ccccc2)CC1`, the survival was 73%. As for `CCCCN(CC)C(=O)CSc1nc2n[nH]c(C)c2c(=N)n1-c1cccc(OC)c1`, the figure is 109%. In the case of `CCOC(=O)C1CCCN(C(=O)c2ccc(OCC)cc2)C1` (configuration not stated), the survival is 77%. With `CCOC(=O)c1cc2c(=O)n3ccccc3nc2n(CCOC)c1=NC(=O)c1c(-c2ccccc2Cl)noc1C` the figure was 180%; with `N#CC1(Nc2ccccc2Cl)C(=O)Nc2ccccc21` (configuration not stated), 69%.

For `Cc1ccc(-c2nc(S(=O)(=O)c3ccccc3)c(SCC(=O)NC3CCCCC3)o2)cc1`, the survival is 43% (active). On to `Cc1cccc(C(=O)Nc2sc3c(c2C(=O)Nc2ccccc2)CCC3)c1`, for which the survival was 66%. With `CCOC(=O)c1cccc(NC(=O)c2ccc3c(c2)nnn3CC)c1` the figure was 66%; with `CC1CCC(Nc2nc3c(-c4ccc(Cl)cc4)nnn3c3ccccc23)CC1` (configuration not stated), 8% (active); with `O=C(NC1CCN(C(=O)Nc2cccc(F)c2)CC1)c1ccco1`, 88%. With `Cc1ccc(C)c(NC(=O)CN(CCc2ccccc2)S(=O)(=O)c2ccccc2)c1` the figure was 46% (active); with `Cc1ccc(-c2cc(C(=O)N3CCN(S(=O)(=O)c4ccc(Br)s4)CC3)[nH]n2)cc1C`, 83%. For `Cc1ccc(Cl)cc1NC(=O)c1cc(-c2ccc3c(c2)OCCO3)on1`, the survival was 34% (active). As for `COc1c(Cl)cc(C(=O)Nc2cc(-c3nc4ccccc4[nH]3)ccc2C)cc1Cl`, the survival was 49%.

Consider `COc1ccc(-c2cn3c(n2)sc2cc(C(=O)NCc4ccccc4)ccc23)cc1`, for which the survival is 63%. On to `Cc1ccc(CNC(=O)CSc2n[nH]c(-c3ccc(F)cc3)n2)cc1`, for which the survival was 122%. Regarding `CC(=O)N1CCN(c2ccc(NC(=O)COc3ccc(Cl)c(C)c3)cc2)CC1`, the survival is 68%.

`CCOc1ccc(CNC(=O)CCCn2c(=O)c3cccn3c3ccccc32)cc1`: the survival is 55%. In the case of `COc1ccc(-c2cc(C(F)(F)F)nc(SCC(=O)N(C)Cc3ccccc3)n2)cc1OC`, the survival is 33% (active). Turning to `CCn1cc(CNC(=O)c2cc(-c3ccc(C)c(C)c3)nc3ccccc23)c(C)n1`, the survival was 123%. With `CCOc1ccc(NC(=O)Cn2c(=O)n(-c3cccc(OC)c3)c(=O)c3c4c(sc32)CCCC4)cc1`, the survival was 95%. Turning to `COc1ccccc1NC(=O)C(=O)c1cc(C)n(-c2cc(C)cc(C)c2)c1C`, the survival was 117%. As for `COc1cc(OC)cc(-n2c(=O)c3ccccc3n(Cc3ccccc3C#N)c2=O)c1`, the figure is 128%; as for `COC(=O)C(C)(C)Sc1nnc2c(n1)[nH]c1c(C)cc(C)cc12`, 55%. As for `O=c1n(Cc2cccc(F)c2)c2ccccc2c2nc(-c3ccccc3)nn12`, the figure is 33% (active); as for `CC(C)n1c(N2CCN(Cc3ccc(Cl)cc3)CC2)nc2ccccc21`, 83%. Regarding `Cn1c(=O)c(=O)n(C)c2cc(N3CCOCC3)c(NS(=O)(=O)c3ccc(Cl)cc3)cc21`, the survival is -1% (active). Turning to `N#CC1=C(N)Oc2c(c(=O)oc3ccccc23)C1`, the survival was 31% (active).

Turning to `CCSc1ncc(Cl)c(C(=O)Nc2c(C(=O)Nc3ccc(Cl)cc3)oc3ccccc23)n1`, the survival was 105%. With `CCCN(CCC)C(=O)Cn1c(=O)n(-c2cccc(C(F)(F)F)c2)c(=O)c2c(C)c(C)sc21`, the survival was 44%. Take `Cc1cccc(Cn2c(SCc3ccc(C(=O)NCCc4ccccc4)cc3)nc3cccnc32)c1`: the survival is 115%. For `CC(C)CCNC(=O)c1nn(C)c2c1CSc1ccccc1-2`, the survival was 70%. As to `COCCCNC(=O)c1nn(-c2ccc(C)cc2)nc1CO`, the survival was 82%. As to `Cc1ccc(Sc2c(C(=O)NCc3cccc(F)c3)[nH]c3ccccc23)cc1`, the survival was 72%. On to `CCC(=O)Nc1cc(-c2cccc(C)c2)nn1-c1ccccc1`, for which the survival was 83%. As to `COc1ccc(C)cc1NC(=O)C(Cc1ccccc1)NS(=O)(=O)c1cccs1` (configuration not stated), the survival is 84%. Take `CCS(=O)(=O)c1ccccc1C(=O)N1CCN(c2nc3ccccc3s2)CC1`: the survival is 55%. With `COc1ccc(CNC(=O)CCCN2C(=O)CCn3nc(-c4cn(C)c5ccccc45)cc32)cc1`, the survival is 88%. As for `COc1cccc(N2CC(NC(=O)c3ccc(S(=O)(=O)N4CCCCC4)cc3)CC2=O)c1` (configuration not stated), the figure is 92%; as for `CCCCSC1=NC(C)(C)CC(C)O1` (configuration not stated), 79%; as for `COc1ccc(-n2ncc(C(=O)NCc3ccco3)c2C2CCN(C(=O)OC(C)(C)C)CC2)cc1`, 83%. `CCOc1ccc(OCC)c(Nc2cc(C)nc3nc(-c4ccco4)nn23)c1`: the survival is 17% (active). In the case of `COc1ccc(OC)c(CNCc2c(C(=O)O)n(Cc3cccc(F)c3)c3cc(OC)ccc23)c1`, the survival was -1% (active). Take `Cc1ccc(NC(=O)CCCn2c(=O)c3cccn3c3ccccc32)cc1C`: the survival is 61%. As for `O=C(O)CCCNc1ncnc2ccccc12`, the survival was 92%. Consider `O=C(C1=C(N2CCCCC2)c2ccccc2S(=O)(=O)N1)c1ccccc1`, for which the survival is 94%. For `COc1ccc(OC)c(S(=O)(=O)N2CCC(c3ccncc3)CC2)c1`, the survival was 122%. For the compound `CC1CCc2nc3ncn(Cc4ccccc4F)c(=O)c3cc2C1` (configuration not stated), the survival was 66%.

Take `Cc1c(Cl)ccc2sc(N3CCN(C(=O)CS(=O)(=O)c4ccccc4)CC3)nc12`: the survival is 106%. With `O=C(CSc1cn(CCNC(=O)c2cccc(C(F)(F)F)c2)c2ccccc12)Nc1ccc2c(c1)OCCO2`, the survival is 87%.

Regarding `Cc1cccc2sc(N(CCN(C)C)C(=O)c3ccc4c(c3)OCCO4)nc12`, the survival is 119%. On to `Cc1ccc(S(=O)(=O)N2CCN(C(=O)c3c(C)nn(-c4ccccc4)c3Cl)CC2)cc1`, for which the survival is 63%.

In the case of `Cc1ccccc1NC(=O)c1ccccc1NC(=O)c1ccccc1Cl`, the survival was 72%. Regarding `O=C(NCCc1ccccc1)c1cc(Sc2ccc(F)cc2F)nc2ccccc12`, the survival is 98%.
